Compounds with a hit are over-represented: about 7.2% of the library has one in this group of screens.
SNCA expr inh: reduces expression of the alpha-synuclein gene; HEK-293 SNCA-luciferase knock-in, luminescence, 24 h; 140,000 tested, 0.17% active; Potency, µM (highest dose often 57.2 µM), without a hit: at the highest dose activity change, negative = inhibition, most hits filed as inhibitors;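 also: plate controls were DMSO cells for no effect and cell-free wells for full effect; nearly all actives have a fitted effect of over 45% in size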
FLuc inh-1: blocks purified firefly luciferase enzyme activity | P08659 | purified P. pyralis luciferase, luminescence, biochemical | Potency, µM (top dose mostly 115 µM), hits mostly inhibitors | 76,000 tested, 2.5% active; also: % is scaled to controls: 0 for no effect and ±100 for the full control effect; nearly all actives have a fitted effect of over 65% in size
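Biochemical qHTS: compound (6-point titration) added to 10uM D-luciferin plus 10uM ATP in Tris acetate pH 7.5 buffer with Mg, Tween-20 and BSA, then purified enzyme at 10nM; light output imaged.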
SNCA viab count: counter-screen for SNCA expression inhibitors: cell viability; HEK-293-SNCA-luc viability, GF-AFC fluorescence, 24 h; Potency, µM (doses to about 57.1 µM), inactives show at the highest dose activity change, negative = cytotoxicity, most hits filed as cytotoxic; 150,000 tested, 0.12% active; AID 1671193;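 also: 0% = DMSO-treated cells and -100% = medium-only wells without cells; nearly all actives have a fitted effect of over 30% in size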
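Cytotoxicity counterscreen: after 24 h compound treatment of genome-edited SNCA-luciferase HEK-293 cells, live-cell protease substrate GF-AFC read by fluorescence after 30 min; activity scaled between DMSO (0%) and medium-only (-100%), curves Hill-fitted.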
NPR1 antag: blocks ANP-stimulated signaling of human Npr1 receptor; Potency, µM (top dose mostly 46.3 µM), without a hit: at the top dose activity change, negative = inhibition, hits mostly inhibitors; HEK293 hNpr1 GloSensor cGMP, ANP-stimulated luminescence; 76,000 tested, 1.6% active; calls by dose curve; also: % is scaled to controls: 0 for no effect and ±100 for the full control effect; nearly all actives have a fitted effect of over 60% in size
Target sequence (P16066 whole entry, looked up): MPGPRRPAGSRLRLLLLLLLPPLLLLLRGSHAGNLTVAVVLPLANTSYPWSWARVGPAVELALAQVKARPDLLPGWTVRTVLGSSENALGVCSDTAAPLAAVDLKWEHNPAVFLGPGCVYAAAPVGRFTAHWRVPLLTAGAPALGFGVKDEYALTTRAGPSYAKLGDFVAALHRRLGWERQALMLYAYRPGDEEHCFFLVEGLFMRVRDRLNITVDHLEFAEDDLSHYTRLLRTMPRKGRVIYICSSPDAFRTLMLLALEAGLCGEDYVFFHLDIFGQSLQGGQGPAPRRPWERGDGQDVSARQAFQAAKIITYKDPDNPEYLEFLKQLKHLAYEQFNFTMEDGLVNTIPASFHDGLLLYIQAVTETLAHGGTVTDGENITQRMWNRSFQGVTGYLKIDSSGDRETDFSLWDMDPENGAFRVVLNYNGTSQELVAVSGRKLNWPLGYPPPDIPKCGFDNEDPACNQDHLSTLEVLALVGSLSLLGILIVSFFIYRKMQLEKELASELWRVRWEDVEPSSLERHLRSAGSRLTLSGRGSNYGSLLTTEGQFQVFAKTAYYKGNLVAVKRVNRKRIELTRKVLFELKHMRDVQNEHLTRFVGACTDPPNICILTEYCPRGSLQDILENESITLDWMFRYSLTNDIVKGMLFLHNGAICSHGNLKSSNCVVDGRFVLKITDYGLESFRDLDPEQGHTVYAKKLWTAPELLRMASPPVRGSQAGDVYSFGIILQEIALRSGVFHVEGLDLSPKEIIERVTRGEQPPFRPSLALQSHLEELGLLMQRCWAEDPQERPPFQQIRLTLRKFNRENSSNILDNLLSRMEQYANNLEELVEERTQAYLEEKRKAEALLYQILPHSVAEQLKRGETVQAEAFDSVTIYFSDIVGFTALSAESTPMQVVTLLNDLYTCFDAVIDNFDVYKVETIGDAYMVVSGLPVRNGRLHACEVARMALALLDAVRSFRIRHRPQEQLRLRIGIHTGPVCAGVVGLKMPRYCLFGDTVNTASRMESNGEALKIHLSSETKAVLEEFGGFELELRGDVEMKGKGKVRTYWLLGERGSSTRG
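Compound pre-incubated 30 min at room temperature on GloSensor-loaded HEK293 cells stably carrying hNpr1 and the pGS-40F cGMP biosensor. Stimulation uses hNppA at 0.1 nM final; luminescence is taken at baseline and 20 min post-agonist.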
HEK cytotox: HEK 293 cell cytotoxicity. HEK 293 viability, ATP luminescence (CellTiter-Glo), 48-72 h. Potency, µM (doses to about 115 µM), for inactives: top-dose activity change, negative = cytotoxicity, usual class: inhibitors. 94,000 tested, 6.6% active. AID 1345083; also: % is scaled to controls: 0 for no effect and ±100 for the full control effect; nearly all actives have a fitted effect of over 60% in size
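Cytotoxicity was scored by loss of ATP-coupled luminescence (CellTiter-Glo) in HEK 293 cells. Compound treatment ran 48 or 72 hr at 37 degree Celsius, 5% CO2, 95% humidity.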
NIH3T3 tox: NIH 3T3 cell cytotoxicity | NIH 3T3 viability, CellTiter-Glo ATP luminescence, 48-72 h | Potency, µM (series often up to 96.7 µM), inactives show at the top dose activity change, negative = cytotoxicity, actives largely listed as inhibitors | 94,000 tested, 4.3% active | AID 1345082; also: % is scaled to controls: 0 for no effect and ±100 for the full control effect; nearly all actives have a fitted effect of over 55% in size
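Viability of NIH 3T3 cells after 48 or 72 hr compound treatment at 37 °C was assessed by CellTiter-Glo, with luminescence imaged following a 10 min room-temperature step.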
FLuc SDR -ATP: stabilizes firefly luciferase without ATP. AID 1963318. Purified FLuc-C-HiBiT, Nano-Glo HiBiT luminescence, no ATP. Potency, µM (titrated, usually from 32.7 µM), for inactives: top-dose activation (signal gain), actives largely listed as activators. shares compounds with FLuc inh-1. 1,300 tested, 7.8% active; also: nearly all actives have a fitted effect of over 55% in size
FLuc SDR ATP: binders stabilizing firefly luciferase, plus ATP | purified FLuc-C-HiBiT + ATP, HiBiT complementation luminescence | shares compounds with FLuc inh-1 | Potency, µM (top dose mostly 32.7 µM), inactives show at the highest dose activation (gain of signal), actives largely listed as activators | 1,300 tested, 8.7% active;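 also: signal reports ligand binding via conformational change of the enzyme rather than luciferase catalysis; % of control where 0% means no effect; nearly all actives have a fitted effect of over 55% in size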
FLuc inh-2: firefly luciferase enzyme inhibition | Potency, µM (highest dose often 32.7 µM), without a hit: at the top dose activity change, negative = inhibition, actives largely listed as inhibitors | 1,300 tested, 42% active | purified FLuc-C-HiBiT enzyme, luciferin luminescence | shares compounds with FLuc inh-1; also: % is scaled to controls: 0 for no effect and ±100 for the full control effect; nearly all actives have a fitted effect of over 70% in size
Starred values were filed as active, the others as inactive; i = inactive; ? = inconclusive; / = no result shown; [ ] = remark or other dose. Unless noted, calls follow the shape of the dose curve; as a rule, active = well fitted curve in the direction sought with a large enough effect; inconclusive = small, poorly fitted or top-dose-only effect, or another doubt; inactive = no such curve, though single readings can be large; an effect the other way counts as inactive or inconclusive. Potency is read from the fitted curve at half-maximal effect.

SMILES	SNCA expr inh	FLuc inh-1	SNCA viab count	NPR1 antag	HEK cytotox	NIH3T3 tox	FLuc SDR -ATP	FLuc SDR ATP	FLuc inh-2
CC(C)CCC1(O)C(=O)C(C)(C)C(O[C@@H]2O[C@H](CO)[C@@H](O)[C@H](O)[C@H]2O)C(C)(C)C1O (some centres not stated)	/	/	-10.5%[23.9 µM]	/	/	/	/	/	/
Cc1[nH]cnc1-c1nccn1CCCOC1CCN(C)CC1	-29.8%	i	-7.6%	-0.5%	-6.7%	0.4%	/	/	/
CCOc1ccccc1C(=O)N[C@@H]1CN(c2ccncn2)C[C@H]1CO	18.8%	i	-19.1%	2.7%	-1.9%	-13.2%	/	/	/
Cc1ccc2onc(CC(=O)N3CCN(c4cccc(Cl)c4)CC3)c2c1	21.3%	/	?	/	/	/	/	/	/
C[C@@H]1C(=O)O[C@H]2[C@H]1CC[C@@]1(C)Cc3sc(Nc4cccnc4)nc3[C@@H](C)[C@H]21	?	0.794µM*	-3.7%[87.6 µM]	15.8µM*	-5.3%[172 µM]	-22.1%[174 µM]	1.01µM*	?	0.453µM*
Cc1cccc(-c2nnc(SCCC(=O)O)o2)c1	?	/	14.0%	/	/	/	16.6%	?	4.95µM*
CS(=O)(=O)c1ccc(CN2CCN3C(=O)N(Cc4ccccc4)C[C@H]3C2)cc1	-13.3%[87.6 µM]	i	-10.1%[87.6 µM]	-27.8%[70.6 µM]	-27.8%[172 µM]	-12.1%[138 µM]	/	/	/
NCc1ccccc1-c1cccc(Cl)c1	3.0%[87.6 µM]	/	2.3%[87.6 µM]	/	?	?	/	/	/
COc1ccc(C(=O)COC(=O)CCCC(=O)Nc2ccc(C(C)=O)cc2)cc1	179.6%	/	2.8%	/	/	/	28.6%	18.7%	?
Cc1ccc(NC(=O)N2CCc3c(C(=O)NCc4ccco4)cccc32)cc1	-90.0%	0.0891µM*	7.9%	1.12µM*	?	?	9.89µM*	0.0785µM*	0.0495µM*
CC(Cn1cccn1)Nc1ccc(-c2nc(-c3ccccc3F)no2)cn1 (configuration not stated)	13.2%	3.55µM*	-3.1%	?	44.7µM*	?	15.0%	?	9.89µM*
COc1ccc(-c2ncc3c(n2)OCCN(c2ccccc2)C3=O)cc1F	-18.6%[87.6 µM]	0.708µM*	-2.7%[87.6 µM]	15.8µM*	-26.7%[172 µM]	?	?	?	3.21µM*
CCC(=O)N1CCCN(CCN(C)C)c2ccccc21	0.4%	i	-13.0%	4.6%	-1.8%	-1.6%	/	/	/
COc1ccc(NC(=O)N2CC(Oc3cccc(-c4nc(C)no4)c3)C2)cc1	5.3%	/	3.2%	/	?	?	/	/	/
Cc1ccc(NC(=O)c2oc3ccc4c(c3c2C)C(=O)CC(C)(C)O4)c(C)c1	75.1%	/	-14.1%	/	/	/	20.0%	?	?
CCOCC(=O)N1c2ccccc2CC1c1noc(C(C)C)n1 (configuration not stated)	140.5%	7.08µM*	4.9%	?	?	?	17.4%	17.2%	?
CC(=O)NC1(C)CCN(Cc2cccc(-c3ccccc3)c2)C1 (configuration not stated)	2.5%[87.6 µM]	i	1.2%[87.6 µM]	0.7%[70.6 µM]	?	-26.5%[138 µM]	/	/	/

Screening data: PubChem BioAssay, National Center for Advancing Translational Sciences (NCATS)
